# Laboratory results published in PubChem BioAssay (EPA / NIEHS).
# “And” between values parts separate entries of the source, which are not always exact repeats. Identical values can stand only once. Where a structure was tested more than once in an assay, its records may differ in their call. The source made the active and inactive calls. Rule for the calls: active = hit-call score of the fitted dose curve at least 0.9, where 1 is the maximum; inactive = score below 0.9.
# Molecular target: Cytochrome P450 2C18 (Homo sapiens) (UniProt P33260)
# Test: NVS_ADME_hCYP2C18: NovaScreen (NVS) CYP450-related Enzyme Activity (ADME) Assay for human CYP2C18 (AID 2283103)
# Protocol: NVS_ADME_hCYP2C18 is a biochemical, single-readout assay that uses extracted gene-proteins in a cell-free assay. Measurements were taken 0.5 hour after chemical dosing in a 96-well plate.NVS_ADME_hCYP2C18 is one of one assay component(s) measured or calculated from the NVS_ADME_hCYP2C18 assay. It is designed to make measurements of enzyme activity, a form of enzyme reporter, as detected with fluorescence intensity signals by Fluorescence technology.Data from the assay component NVS_ADME_hCYP2C18 was analyzed into 1 assay endpoint. This assay endpoint, NVS_ADME_hCYP2C18, was analyzed in the positive analysis fitting direction relative to Acetonitrile as the negative control and baseline of activity. Using a type of enzyme reporter, loss-of-signal activity can be used to understand changes in the enzymatic activity as they relate to the gene CYP2C18. Furthermore, this assay endpoint can be referred to as a primary readout, because this assay has produced multiple assay endpoints where this one serves a enzymatic activity function. To generalize the intended target to other relatable targets, this assay endpoint is annotated to the cyp intended target family, where the subfamily is xenobiotic metabolism.
# Binding assays used specific radioligands (tritiated, iodinated) with non-radioactive competitive displacement ligands in agonist or antagonist protocols (as indicated) and various reference compounds and inhibitors to titrate specific binding to receptors and transporters. Most enzyme assays (CYPs, kinases, phosphatases, proteases, HDACs) used recombinant protein and specific substrates (fluorescence mostly, some colorimetric and radioactive) and inhibitors, followed by a biochemical separation of substrate and product. All assays for the biochemical HTS were initially run in duplicate at a single concentration (10 uM for CYP450 assays and 25 uM for all others). Assay-chemical combinations meeting a pre-defined threshold (e.g., 30% inhibition and other criteria defined below) were then run in singleton concentration-response format with maximum concentration of 20 uM for CYPs and 50 uM for all others. Each assay was run with positive and negative controls, and concurrent controls on every plate. The follow-up (secondary) screen tested active chemical-pairs in concentration series, as well as a few additional assays not tested in the primary screen, some selected negative inactives, and several cases re-run in the concentration series for confirmatory purposes.
# Cytochrome P450 2C18 (Homo sapiens), sequence (P33260 whole entry, looked up): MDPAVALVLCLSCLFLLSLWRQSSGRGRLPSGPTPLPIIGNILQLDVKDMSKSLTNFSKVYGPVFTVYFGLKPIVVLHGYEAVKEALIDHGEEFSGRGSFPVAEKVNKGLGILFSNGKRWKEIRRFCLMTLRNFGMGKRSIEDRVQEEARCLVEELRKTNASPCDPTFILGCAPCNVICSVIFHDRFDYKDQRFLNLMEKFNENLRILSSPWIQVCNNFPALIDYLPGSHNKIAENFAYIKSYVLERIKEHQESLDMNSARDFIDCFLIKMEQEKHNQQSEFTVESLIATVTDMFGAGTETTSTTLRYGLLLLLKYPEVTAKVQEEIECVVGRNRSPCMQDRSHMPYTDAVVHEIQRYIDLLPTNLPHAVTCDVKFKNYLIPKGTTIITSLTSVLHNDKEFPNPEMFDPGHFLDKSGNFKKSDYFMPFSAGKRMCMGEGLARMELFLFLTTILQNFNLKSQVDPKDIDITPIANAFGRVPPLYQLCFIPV
Structure (SMILES),outcome,AC50
O=c1c(-c2ccc(O)cc2)coc2cc(O)cc(O)c12,inactive,–
CCCCC(CC)COC(=O)c1ccccc1C(=O)O (stereo unspecified),inactive,–
CCOC(=O)NCCOc1ccc(Oc2ccccc2)cc1,–,4.5 µM (active)
CC(=O)[C@H]1CC[C@H]2[C@@H]3CCC4=CC(=O)CC[C@]4(C)[C@H]3CC[C@]12C,inactive,7.03 µM (active) and 2.27 µM (active)
C#C[C@]1(O)CC[C@H]2[C@@H]3CCc4cc(O)ccc4[C@H]3CC[C@@]21C,inactive,1.46 µM (active) and 1.72 µM (active)
N#CSCSc1nc2ccccc2s1,–,2.72 µM (active)
CC(=O)O[C@]1(C(C)=O)CC[C@H]2[C@@H]3C=C(Cl)C4=CC(=O)[C@@H]5C[C@@H]5[C@]4(C)[C@H]3CC[C@@]21C,inactive,6.86 µM (active)
CC(C)(c1ccc(O)cc1)c1ccc(O)cc1,–,6.12 µM (active) and 7.43 µM (active)
CSC(=O)c1cccc2nnsc12,–,3.8 µM (active)
CCN(CC)CCOc1ccc(C(=C(Cl)c2ccccc2)c2ccccc2)cc1,–,11.4 µM (active) and 4.62 µM (active)
C#CCOC(=O)[C@@H](C)Oc1ccc(Oc2ncc(Cl)cc2F)cc1,–,2.13 µM (active)
CCCCCOC(=O)COc1cc(N2C(=O)C3=C(CCCC3)C2=O)c(F)cc1Cl,inactive,–
S=C(S)NCCNC(=S)S.[Mn+2].[S-]C([S-])=NCCN=C([S-])[S-].[Zn+2],inactive,–
C[C@]12CC[C@@H]3c4ccc(O)cc4CC[C@H]3[C@@H]1CC[C@@H]2O,–,9.57 µM (active)
CCCCC(CC)CN1C(=O)C2C3C=CC(C3)C2C1=O (stereo unspecified),–,4.81 µM (active)
CCCCOCCOCCOCc1cc2c(cc1CCC)OCO2,–,4.47 µM (active)
Oc1ccc(C(c2ccc(O)cc2)C(Cl)(Cl)Cl)cc1,–,0.668 µM (active)
CC(C)[C@@H](C(=O)O[C@@H](C#N)c1cccc(Oc2ccccc2)c1)c1ccc(Cl)cc1,inactive,–
CC(C)(C)[C@@H](O)[C@@H](Cc1ccc(Cl)cc1)n1cncn1,–,5.35 µM (active)
COC(=O)CSc1cc(N=c2sc(=O)n3n2CCCC3)c(F)cc1Cl,inactive,–
S=C([S-])NCCNC(=S)[S-].[Mn+2],–,10 µM (active)
C=CCOC(Cn1ccnc1)c1ccc(Cl)cc1Cl (stereo unspecified),–,0.427 µM (active)
Cc1nn(C)c(Oc2ccccc2)c1C=NOCc1ccc(C(=O)OC(C)(C)C)cc1,inactive,–
